Measured values from PubChem BioAssay (NCATS).
Records with an inconclusive call do not appear. Where a call stands in place of a potency, no number is given. Activity calls are given as the source filed them. Calls come from the whole dose curve; as a rule, active = well fitted curve in the direction sought with a large enough effect; inconclusive = small, poorly fitted or top-dose-only effect, or another doubt; inactive = no such curve, though single readings can be large; an effect the other way counts as inactive or inconclusive.

The compounds below were run against Transient receptor potential cation channel subfamily V member 1 (Homo sapiens) (UniProt Q8NER1) (assay: HTS Assay for Compounds that Act as Enhancers of the Vanilloid Receptor 1 (AID 488979)). Settings: TRPV1-expressing cells, enhancer of channel activity, stimulated with capsaicin at EC20; series mostly up to 41.7 µM.
Transient receptor potential cation channel subfamily V member 1 (Homo sapiens), sequence (Q8NER1 whole entry, looked up): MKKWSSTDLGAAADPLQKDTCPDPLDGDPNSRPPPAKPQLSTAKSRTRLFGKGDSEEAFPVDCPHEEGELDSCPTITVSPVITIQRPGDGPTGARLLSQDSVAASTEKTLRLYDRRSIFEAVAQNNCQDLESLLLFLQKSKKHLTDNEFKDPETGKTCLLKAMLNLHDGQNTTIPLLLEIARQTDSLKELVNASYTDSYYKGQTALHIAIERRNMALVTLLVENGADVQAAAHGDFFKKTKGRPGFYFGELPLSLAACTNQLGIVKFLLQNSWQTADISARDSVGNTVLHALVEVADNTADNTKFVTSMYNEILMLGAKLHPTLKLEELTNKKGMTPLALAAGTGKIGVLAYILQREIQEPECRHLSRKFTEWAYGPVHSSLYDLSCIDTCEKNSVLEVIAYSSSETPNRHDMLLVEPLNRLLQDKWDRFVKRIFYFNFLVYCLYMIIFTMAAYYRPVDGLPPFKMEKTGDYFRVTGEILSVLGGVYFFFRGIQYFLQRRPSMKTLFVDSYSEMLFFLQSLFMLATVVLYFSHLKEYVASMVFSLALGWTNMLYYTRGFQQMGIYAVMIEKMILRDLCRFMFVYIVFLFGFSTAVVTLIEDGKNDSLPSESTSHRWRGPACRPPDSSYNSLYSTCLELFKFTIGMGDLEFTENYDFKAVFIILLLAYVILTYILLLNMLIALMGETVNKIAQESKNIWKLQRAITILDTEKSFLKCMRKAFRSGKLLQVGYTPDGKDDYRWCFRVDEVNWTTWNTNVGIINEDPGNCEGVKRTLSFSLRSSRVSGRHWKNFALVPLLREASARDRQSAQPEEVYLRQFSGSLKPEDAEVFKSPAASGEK
Outline: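 TRPV1-expressing cells loaded with Fluo-8 calcium dye; compounds added and calcium influx read kinetically for 3 min (agonist phase), then capsaicin at EC20 added and read 2 min more for enhancement. Fluorescence ex 480/em 520 nm.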

Structure (SMILES) | outcome
Fc1ccc(C(OCCCc2cnc[nH]2)c2ccc(F)cc2)cc1 | inactive
O=C(O)CC1CCCc2ccccc2C1O (stereo not given) | inactive
CCCCCC(O)c1cccc(OCc2ccc3ccccc3n2)c1 (stereo not given) | inactive
Fc1cccc(/C=N/N=C/c2cccc(F)c2)c1 | inactive
C#CCN1C(C)=C(C(=O)OC)C(c2cccc([N+](=O)[O-])c2)C(C(=O)OCC)=C1C (stereo not given) | inactive
NCCSSCCN | inactive
CCCCN1CCC(n2c(=O)[nH]c3ccccc32)CC1 | inactive
NO | inactive
NCCCCCCCCCCN | inactive
O=C(O)CCCC[C@@H]1CCSS1 | inactive
NC(=O)C(=O)O | inactive
O=c1[nH]c2cc([N+](=O)[O-])c([N+](=O)[O-])cc2[nH]c1=O | inactive
N=C(N)SCCc1ccc(CCSC(=N)N)cc1 | inactive
CC(=O)N[C@H](C(=O)O)C(C)(C)SN=O | inactive
CN1C2CCC1CC(OC(=O)C(O)c1ccccc1)C2 (stereo not given) | inactive
CN1CCC[C@H]1c1cccnc1 | inactive
N#C/C(=C\c1ccc(O)c(O)c1)C(=O)NCc1ccccc1 | inactive
N#C/C(=C\c1c[nH]c2ccccc12)C(=O)c1ccc(O)c(O)c1 | inactive
O=C(O)[C@@H]1C[C@H](C(=O)O)N1 | inactive

These compounds were tested against Thyrotropin receptor (Homo sapiens) (UniProt P16473) (assay: qHTS Assay for Antagonists of the Thyroid Stimulating Hormone Receptor (AID 488980)). Settings: TSHR-expressing cells, cAMP antagonist read-out; series mostly up to 57.5 µM.
Thyrotropin receptor (Homo sapiens), sequence (P16473 whole entry, looked up): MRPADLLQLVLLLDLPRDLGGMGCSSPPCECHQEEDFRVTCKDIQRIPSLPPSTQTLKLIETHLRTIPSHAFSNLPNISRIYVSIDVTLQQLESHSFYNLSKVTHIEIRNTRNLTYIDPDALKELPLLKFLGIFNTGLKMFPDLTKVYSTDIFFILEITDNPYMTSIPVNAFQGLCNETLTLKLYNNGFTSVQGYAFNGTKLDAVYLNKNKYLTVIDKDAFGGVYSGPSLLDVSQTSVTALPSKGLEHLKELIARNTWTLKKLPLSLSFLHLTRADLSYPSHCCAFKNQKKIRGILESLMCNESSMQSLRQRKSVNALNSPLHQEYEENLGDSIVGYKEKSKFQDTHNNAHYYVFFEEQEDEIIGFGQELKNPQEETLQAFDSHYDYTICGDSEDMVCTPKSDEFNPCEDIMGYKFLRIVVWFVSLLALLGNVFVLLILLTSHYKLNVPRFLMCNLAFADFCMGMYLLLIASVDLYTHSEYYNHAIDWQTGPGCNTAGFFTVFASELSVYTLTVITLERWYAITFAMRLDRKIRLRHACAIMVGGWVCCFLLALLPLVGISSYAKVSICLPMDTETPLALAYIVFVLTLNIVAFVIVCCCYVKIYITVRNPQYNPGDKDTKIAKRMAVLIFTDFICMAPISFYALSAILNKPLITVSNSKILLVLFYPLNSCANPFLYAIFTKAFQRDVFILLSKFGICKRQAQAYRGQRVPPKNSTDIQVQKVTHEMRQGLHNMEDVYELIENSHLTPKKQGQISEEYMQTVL
Outline: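 Cells expressing human TSHR (HEK293) are dispensed in HBSS/HEPES containing 70 uM RO 20-1724, compound is added, then TSH at EC80 (4 nM final). Antibody in lysis buffer follows, 30 minutes at room temperature before HTRF detection.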

Structure (SMILES) | outcome
Fc1ccc(C(OCCCc2cnc[nH]2)c2ccc(F)cc2)cc1 | inactive
O=C(O)CC1CCCc2ccccc2C1O (stereo not given) | inactive
CCCCCC(O)c1cccc(OCc2ccc3ccccc3n2)c1 (stereo not given) | inactive
Fc1cccc(/C=N/N=C/c2cccc(F)c2)c1 | inactive
C#CCN1C(C)=C(C(=O)OC)C(c2cccc([N+](=O)[O-])c2)C(C(=O)OCC)=C1C (stereo not given) | inactive
NCCSSCCN | inactive
CCCCN1CCC(n2c(=O)[nH]c3ccccc32)CC1 | inactive
NO | inactive
NCCCCCCCCCCN | inactive
O=C(O)CCCC[C@@H]1CCSS1 | inactive
NC(=O)C(=O)O | inactive
O=c1[nH]c2cc([N+](=O)[O-])c([N+](=O)[O-])cc2[nH]c1=O | inactive
N=C(N)SCCc1ccc(CCSC(=N)N)cc1 | inactive
CC(=O)N[C@H](C(=O)O)C(C)(C)SN=O | inactive
CN1C2CCC1CC(OC(=O)C(O)c1ccccc1)C2 (stereo not given) | inactive
NC[C@@H]1O[C@H](C23CC4CC(CC(C4)C2)C3)Cc2c1ccc(O)c2O | inactive
CCCCCCCCCCCCCCCC(=O)NCC(COP(=O)([O-])OCC[N+](C)(C)C)OCC (stereo not given) | inactive
N#C/C(=C\c1ccc(O)c(O)c1)C(=O)NCc1ccccc1 | inactive
N#C/C(=C\c1c[nH]c2ccccc12)C(=O)c1ccc(O)c(O)c1 | inactive
O=C(O)[C@@H]1C[C@H](C(=O)O)N1 | inactive

Each compound was assayed against D(1A) dopamine receptor (Homo sapiens) (UniProt P21728) (assay: HTS Assay for Allosteric Agonists of the Human D1 Dopamine Receptor: Primary Screen for Agonists (AID 488981; note: potency is the fitted concentration of half-maximal effect)). Settings: Inducible HEK293 T-REx D1 cells, calcium-flux fluorescence, 180 s kinetic; series mostly up to 41.8 µM.
D(1A) dopamine receptor (Homo sapiens), sequence (P21728 whole entry, looked up): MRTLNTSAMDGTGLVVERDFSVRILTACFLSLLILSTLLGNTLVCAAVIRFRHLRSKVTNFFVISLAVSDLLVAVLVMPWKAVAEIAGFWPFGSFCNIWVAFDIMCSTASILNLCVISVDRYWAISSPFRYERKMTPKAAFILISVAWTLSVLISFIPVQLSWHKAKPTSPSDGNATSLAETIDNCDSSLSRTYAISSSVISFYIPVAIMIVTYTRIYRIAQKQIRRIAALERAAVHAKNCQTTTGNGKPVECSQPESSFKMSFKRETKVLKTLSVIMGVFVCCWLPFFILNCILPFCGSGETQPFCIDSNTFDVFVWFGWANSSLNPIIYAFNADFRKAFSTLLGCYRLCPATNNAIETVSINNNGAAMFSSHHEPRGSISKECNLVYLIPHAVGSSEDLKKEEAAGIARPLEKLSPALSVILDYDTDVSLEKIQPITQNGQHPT
Outline: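 Tetracycline-induced HEK293 T-REx cells force-coupled to calcium signalling were incubated overnight at 30 C and dye-loaded at room temperature. Calcium flux over 180 s after compound addition flagged agonists; a further 180 s read after EC20 dopamine flagged potentiators.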

Structure (SMILES) | Potency
Nc1nc(SCc2ccc([N+](=O)[O-])cc2)c2ncn([C@@H]3O[C@H](CO)[C@@H](O)[C@H]3O)c2n1 | inactive
Fc1ccc(C(OCCCc2cnc[nH]2)c2ccc(F)cc2)cc1 | inactive
CCCCCCCCc1ccc(-c2ccc(C(=O)O)cc2)cc1 | inactive
O=C(O)CC1CCCc2ccccc2C1O (stereo not given) | inactive
CCCCCC(O)c1cccc(OCc2ccc3ccccc3n2)c1 (stereo not given) | inactive
CC1OC1P(=O)(O)O (stereo not given) | inactive
Fc1cccc(/C=N/N=C/c2cccc(F)c2)c1 | inactive
C#CCN1C(C)=C(C(=O)OC)C(c2cccc([N+](=O)[O-])c2)C(C(=O)OCC)=C1C (stereo not given) | inactive
NC(=O)C1=CN(C2OC(COP(=O)(O)OP(=O)(O)OC[C@H]3O[C@@H](n4cnc5c(N)ncnc54)[C@H](OP(=O)(O)O)[C@@H]3O)C(O)C2O)C=CC1 (stereo not given in full) | inactive
Cc1nc2sccn2c(=O)c1CCN1CCC(=C(c2ccccc2)c2ccc(F)cc2)CC1 | inactive
NCCSSCCN | inactive
CCOC(=O)N1CCN(/[N+]([O-])=N/Oc2ccc([N+](=O)[O-])cc2[N+](=O)[O-])CC1 | inactive
CCCCN1CCC(n2c(=O)[nH]c3ccccc32)CC1 | inactive
NO | inactive
NCCCCCCCCCCN | inactive
COc1ccccc1N1CCN(CCN(C(=O)c2ccc(I)cc2)c2ccccn2)CC1 | inactive
O=C(O)CCCC[C@@H]1CCSS1 | inactive
NC(=O)C(=O)O | inactive

Structure (SMILES) | Potency
O=c1[nH]c2cc([N+](=O)[O-])c([N+](=O)[O-])cc2[nH]c1=O | inactive
N=C(N)SCCc1ccc(CCSC(=N)N)cc1 | inactive
NCC1OC(O[C@H]2[C@H](O)[C@@H](OC3C(O)C(N)CC(N)C3OC3OC(CO)C(O)C(O)C3N)O[C@@H]2CO)C(N)C(O)C1O (stereo not given in full) | inactive
O=C(CCCCCN1CCN(c2ccccc2-c2ccccc2)CC1)NC1CCCc2ccccc21 (stereo not given) | inactive
CC(=O)N[C@H](C(=O)O)C(C)(C)SN=O | inactive
O=P(O)(O)C(Cl)(Cl)P(=O)(O)O | inactive
CN1C2CCC1CC(OC(=O)C(O)c1ccccc1)C2 (stereo not given) | inactive
CNc1ncnc2c1ncn2[C@@H]1O[C@H](CO)[C@@H](O)[C@H]1O | inactive
CC[C@@H](C)[C@H]1O[C@]2(CC[C@H]1C)C[C@@H]1C[C@@H](CC=C(C)[C@@H](O[C@H]3C[C@H](OC)[C@@H](O[C@H]4C[C@H](OC)[C@@H](O)[C@H](C)O4)[C@H](C)O3)[C@@H](C)C=CC=C3CO[C@@H]4[C@H](O)C(C)=C[C@@H](C(=O)O1)[C@]34O)O2 | inactive
OCC1O[C@H]([S-])[C@H](O)[C@@H](O)[C@@H]1O.[Au+] (stereo not given in full) | inactive
CCN(CC)c1ncnc2c1ncn2[C@@H]1O[C@H](COP(=O)(O)OP(=O)(O)C(Br)(Br)P(=O)(O)O)[C@@H](O)[C@H]1O | inactive
CCCCCCCCCCCCCCCC(=O)NCC(COP(=O)([O-])OCC[N+](C)(C)C)OCC (stereo not given) | 12.6 µM (active)
CN1CCC[C@H]1c1cccnc1 | inactive
Cn1ncc(S(=O)(=O)Cc2ccccc2)c(Br)c1=O | inactive
N#C/C(=C\c1ccc(O)c(O)c1)C(=O)NCc1ccccc1 | inactive
N#C/C(=C\c1c[nH]c2ccccc12)C(=O)c1ccc(O)c(O)c1 | inactive
O=C(O)[C@@H]1C[C@H](C(=O)O)N1 | inactive
C=C[C@H]1CN2CC[C@@H]1C[C@@H]2[C@@H](O)c1ccnc2ccc(OC)cc12 | inactive
